The record followed here is PMC12820563, “FoxP3 forms a head-to-head dimer in vivo and stabilizes its multimerization on adjacent microsatellites”.

The full ranking holds about 16,000 sequences; the median of “rpm ratio (pull-down/input)” is about 0.5, and the highest 2% start at about 5.5. The sample holds the highest values, similar sequences and a random draw of the others, so the mix is not that of the screen.

The experiment deals with T1, MBP-FoxP3dN (Mus musculus, UniProt Q99JB6 188-423).
T1 sequence: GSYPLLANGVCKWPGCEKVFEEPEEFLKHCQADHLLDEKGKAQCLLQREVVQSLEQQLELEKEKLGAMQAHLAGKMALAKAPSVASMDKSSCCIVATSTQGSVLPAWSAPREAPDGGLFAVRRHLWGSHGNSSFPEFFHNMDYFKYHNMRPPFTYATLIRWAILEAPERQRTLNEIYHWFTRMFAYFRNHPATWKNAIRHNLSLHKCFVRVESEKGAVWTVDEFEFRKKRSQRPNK
The experiment can be described thus: PD-seq (MBP pull-down with sequencing); 20 mM Tris-HCl pH 7.5, 100 mM NaCl, 1.5 mM MgCl2, 0.4 uM protein, 0.1 uM dsDNA library, 30 min, room temperature, amylose pull-down; high values mean tight binding. To be noted: protein: recombinant; tags: His6-MBP; chain copies: 2; dsDNA, one strand shown. Summed up:
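A fragment of mouse FoxP3 or FoxP1 without its N-terminus, carrying a His6-MBP tag and produced in E. coli, was combined at 0.4 µM with a 0.1 µM degenerate double-stranded DNA library filled in with Klenow. The mixture sat for 30 min at room temperature in Tris pH 7.5 buffer containing NaCl and MgCl2. Protein–DNA complexes were captured on amylose resin, washed three times, and the DNA was freed with proteinase K, barcoded by PCR and sequenced on Illumina. Binding is expressed as reads-per-million enrichment of pull-down over input, with replicates pooled.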
With “GATGATTGTTCTCCCAGCTGATGAATTTCTATACTCGAGTAAACAAATTTTCCTAATCTTTCTGTTCAAGCGCCATCTAC”, the binding signal is 0.435 RPM ratio (pull-down/input).

Consider “GATGATTGTTCTCCCAGCTGATGAATTTGCTGTGTCGAGTAAACAAATTTTCCTAATCTTTCTGTTCAAGCGCCATCTAC”, for which the binding signal is 6.29 RPM ratio (pull-down/input).

“GATGATTGTTCTCCCAGCTGATGAATTCAATTCGTCGAGTAAACAAATTTTCCTAATCTTTCTGTTCAAGCGCCATCTAC”: the binding signal was 0.665 RPM ratio (pull-down/input).

For “GATGATTGTTCTCCCAGCTGATGAATTGGTTATGTCGAGTAAACAAATTTTCCTAATCTTTCTGTTCAAGCGCCATCTAC”, the binding signal was 2.38 RPM ratio (pull-down/input).

As to “GATGATTGTTCTCCCAGCTGATGAATTAGTTCTGTCGAGTAAACAAATTTTCCTAATCTTTCTGTTCAAGCGCCATCTAC”, the binding signal is 0.398 RPM ratio (pull-down/input).

“GATGATTGTTCTCCCAGCTGATGAATTTAGCATTTCGAGTAAACAAATTTTCCTAATCTTTCTGTTCAAGCGCCATCTAC”: the binding signal is 6.35 RPM ratio (pull-down/input).

Take “GATGATTGTTCTCCCAGCTGATGAATTAAGCTGTTCGAGTAAACAAATTTTCCTAATCTTTCTGTTCAAGCGCCATCTAC”: the binding signal is 1.12 RPM ratio (pull-down/input).

For the sequence “GATGATTGTTCTCCCAGCTGATGAATTCTCCCGTTCGAGTAAACAAATTTTCCTAATCTTTCTGTTCAAGCGCCATCTAC”, the binding signal is 0.247 RPM ratio (pull-down/input).

Regarding “GATGATTGTTCTCCCAGCTGATGAATTGCGCTCATCGAGTAAACAAATTTTCCTAATCTTTCTGTTCAAGCGCCATCTAC”, the binding signal is 1.24 RPM ratio (pull-down/input).

As to “GATGATTGTTCTCCCAGCTGATGAATTAGCCCATTCGAGTAAACAAATTTTCCTAATCTTTCTGTTCAAGCGCCATCTAC”, the binding signal was 0.4 RPM ratio (pull-down/input).

Take “GATGATTGTTCTCCCAGCTGATGAATTTGTTTGGTCGAGTAAACAAATTTTCCTAATCTTTCTGTTCAAGCGCCATCTAC”: the binding signal was 7.49 RPM ratio (pull-down/input).

On to “GATGATTGTTCTCCCAGCTGATGAATTTTGCCACTCGAGTAAACAAATTTTCCTAATCTTTCTGTTCAAGCGCCATCTAC”, for which the binding signal is 5.96 RPM ratio (pull-down/input).

As to “GATGATTGTTCTCCCAGCTGATGAATTACCGTTATCGAGTAAACAAATTTTCCTAATCTTTCTGTTCAAGCGCCATCTAC”, the binding signal is 0.764 RPM ratio (pull-down/input).

Regarding “GATGATTGTTCTCCCAGCTGATGAATTCCCATTGTCGAGTAAACAAATTTTCCTAATCTTTCTGTTCAAGCGCCATCTAC”, the binding signal is 0.454 RPM ratio (pull-down/input).

For the sequence “GATGATTGTTCTCCCAGCTGATGAATTGCGTGTGTCGAGTAAACAAATTTTCCTAATCTTTCTGTTCAAGCGCCATCTAC”, the binding signal was 2.22 RPM ratio (pull-down/input).

Take “GATGATTGTTCTCCCAGCTGATGAATTTCAACGCTCGAGTAAACAAATTTTCCTAATCTTTCTGTTCAAGCGCCATCTAC”: the binding signal is 0.363 RPM ratio (pull-down/input).

Turning to “GATGATTGTTCTCCCAGCTGATGAATTCCCTGTGTCGAGTAAACAAATTTTCCTAATCTTTCTGTTCAAGCGCCATCTAC”, the binding signal was 0.347 RPM ratio (pull-down/input).

On to “GATGATTGTTCTCCCAGCTGATGAATTGTGGCTGTCGAGTAAACAAATTTTCCTAATCTTTCTGTTCAAGCGCCATCTAC”, for which the binding signal is 1.13 RPM ratio (pull-down/input).

In the case of “GATGATTGTTCTCCCAGCTGATGAATTGTAGGCGTCGAGTAAACAAATTTTCCTAATCTTTCTGTTCAAGCGCCATCTAC”, the binding signal was 0.778 RPM ratio (pull-down/input).

As to “GATGATTGTTCTCCCAGCTGATGAATTCAGGACCTCGAGTAAACAAATTTTCCTAATCTTTCTGTTCAAGCGCCATCTAC”, the binding signal was 0.26 RPM ratio (pull-down/input).

On to “GATGATTGTTCTCCCAGCTGATGAATTTTTGCAATCGAGTAAACAAATTTTCCTAATCTTTCTGTTCAAGCGCCATCTAC”, for which the binding signal is 3.95 RPM ratio (pull-down/input).

In the case of “GATGATTGTTCTCCCAGCTGATGAATTCGAGTTATCGAGTAAACAAATTTTCCTAATCTTTCTGTTCAAGCGCCATCTAC”, the binding signal is 0.746 RPM ratio (pull-down/input).

On to “GATGATTGTTCTCCCAGCTGATGAATTTGCAATTTCGAGTAAACAAATTTTCCTAATCTTTCTGTTCAAGCGCCATCTAC”, for which the binding signal was 2.77 RPM ratio (pull-down/input).

Consider “GATGATTGTTCTCCCAGCTGATGAATTCAAGTTTTCGAGTAAACAAATTTTCCTAATCTTTCTGTTCAAGCGCCATCTAC”, for which the binding signal was 0.454 RPM ratio (pull-down/input).

As for “GATGATTGTTCTCCCAGCTGATGAATTTTGCGTCTCGAGTAAACAAATTTTCCTAATCTTTCTGTTCAAGCGCCATCTAC”, the binding signal is 5.4 RPM ratio (pull-down/input).

For the sequence “GATGATTGTTCTCCCAGCTGATGAATTCGCATTATCGAGTAAACAAATTTTCCTAATCTTTCTGTTCAAGCGCCATCTAC”, the binding signal is 3.53 RPM ratio (pull-down/input).

For “GATGATTGTTCTCCCAGCTGATGAATTTTTGTGTTCGAGTAAACAAATTTTCCTAATCTTTCTGTTCAAGCGCCATCTAC”, the binding signal is 1.04 RPM ratio (pull-down/input).

For the sequence “GATGATTGTTCTCCCAGCTGATGAATTCTGTTGTTCGAGTAAACAAATTTTCCTAATCTTTCTGTTCAAGCGCCATCTAC”, the binding signal is 7.51 RPM ratio (pull-down/input).

With “GATGATTGTTCTCCCAGCTGATGAATTAAGGGCCTCGAGTAAACAAATTTTCCTAATCTTTCTGTTCAAGCGCCATCTAC”, the binding signal is 0.451 RPM ratio (pull-down/input).

For the sequence “GATGATTGTTCTCCCAGCTGATGAATTTGATTTATCGAGTAAACAAATTTTCCTAATCTTTCTGTTCAAGCGCCATCTAC”, the binding signal was 2.99 RPM ratio (pull-down/input).

In the case of “GATGATTGTTCTCCCAGCTGATGAATTTTTCGCATCGAGTAAACAAATTTTCCTAATCTTTCTGTTCAAGCGCCATCTAC”, the binding signal is 0.898 RPM ratio (pull-down/input).

For the sequence “GATGATTGTTCTCCCAGCTGATGAATTCGTTGTGTCGAGTAAACAAATTTTCCTAATCTTTCTGTTCAAGCGCCATCTAC”, the binding signal is 5.69 RPM ratio (pull-down/input).

As to “GATGATTGTTCTCCCAGCTGATGAATTGCAACCATCGAGTAAACAAATTTTCCTAATCTTTCTGTTCAAGCGCCATCTAC”, the binding signal is 4.48 RPM ratio (pull-down/input).

Regarding “GATGATTGTTCTCCCAGCTGATGAATTTAGTGGGTCGAGTAAACAAATTTTCCTAATCTTTCTGTTCAAGCGCCATCTAC”, the binding signal was 1.06 RPM ratio (pull-down/input).

Regarding “GATGATTGTTCTCCCAGCTGATGAATTATGGCTCTCGAGTAAACAAATTTTCCTAATCTTTCTGTTCAAGCGCCATCTAC”, the binding signal was 0.643 RPM ratio (pull-down/input).

As for “GATGATTGTTCTCCCAGCTGATGAATTGGCGAATTCGAGTAAACAAATTTTCCTAATCTTTCTGTTCAAGCGCCATCTAC”, the binding signal is 0.898 RPM ratio (pull-down/input).

As to “GATGATTGTTCTCCCAGCTGATGAATTATGTAATTCGAGTAAACAAATTTTCCTAATCTTTCTGTTCAAGCGCCATCTAC”, the binding signal is 3.03 RPM ratio (pull-down/input).

As for “GATGATTGTTCTCCCAGCTGATGAATTTATGCATTCGAGTAAACAAATTTTCCTAATCTTTCTGTTCAAGCGCCATCTAC”, the binding signal is 7.56 RPM ratio (pull-down/input).

Take “GATGATTGTTCTCCCAGCTGATGAATTAGTTACATCGAGTAAACAAATTTTCCTAATCTTTCTGTTCAAGCGCCATCTAC”: the binding signal was 0.891 RPM ratio (pull-down/input).

As to “GATGATTGTTCTCCCAGCTGATGAATTCTTTTTGTCGAGTAAACAAATTTTCCTAATCTTTCTGTTCAAGCGCCATCTAC”, the binding signal was 0.437 RPM ratio (pull-down/input).

Regarding “GATGATTGTTCTCCCAGCTGATGAATTGTCGTAGTCGAGTAAACAAATTTTCCTAATCTTTCTGTTCAAGCGCCATCTAC”, the binding signal is 0.56 RPM ratio (pull-down/input).

For the sequence “GATGATTGTTCTCCCAGCTGATGAATTACGCCTCTCGAGTAAACAAATTTTCCTAATCTTTCTGTTCAAGCGCCATCTAC”, the binding signal was 5.99 RPM ratio (pull-down/input).

As for “GATGATTGTTCTCCCAGCTGATGAATTTTGAGCCTCGAGTAAACAAATTTTCCTAATCTTTCTGTTCAAGCGCCATCTAC”, the binding signal is 0.568 RPM ratio (pull-down/input).

Turning to “GATGATTGTTCTCCCAGCTGATGAATTTGGGTCATCGAGTAAACAAATTTTCCTAATCTTTCTGTTCAAGCGCCATCTAC”, the binding signal was 0.724 RPM ratio (pull-down/input).

As for “GATGATTGTTCTCCCAGCTGATGAATTTTATGTGTCGAGTAAACAAATTTTCCTAATCTTTCTGTTCAAGCGCCATCTAC”, the binding signal was 2.49 RPM ratio (pull-down/input).

Regarding “GATGATTGTTCTCCCAGCTGATGAATTAGTTGTGTCGAGTAAACAAATTTTCCTAATCTTTCTGTTCAAGCGCCATCTAC”, the binding signal is 6.21 RPM ratio (pull-down/input).

Turning to “GATGATTGTTCTCCCAGCTGATGAATTAAGTAGCTCGAGTAAACAAATTTTCCTAATCTTTCTGTTCAAGCGCCATCTAC”, the binding signal is 0.874 RPM ratio (pull-down/input).

As for “GATGATTGTTCTCCCAGCTGATGAATTTGCTTGGTCGAGTAAACAAATTTTCCTAATCTTTCTGTTCAAGCGCCATCTAC”, the binding signal is 5.74 RPM ratio (pull-down/input).
